High-throughput results (PubChem)
Pf Dd2 inh: Plasmodium falciparum Dd2 growth inhibition; actives 4.3% (n = 120,000); AID 1347417; P. falciparum Dd2 growth, SYBR Green, 72 h; Potency, µM (titrated, usually from 28.9 µM), for the others: top-dose activity, negative = inhibition, most hits filed as inhibitors; active = well fitted inhibition curve with a large enough effect;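 note: plate controls were DMSO vehicle for no effect and reference drug for full effect; nearly all actives have a fitted effect of over 65% in size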
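Infected erythrocytes (Dd2, 0.3% parasitemia, 2.5% hematocrit final) are added to compound in RPMI-1640/Albumax II medium, grown 72 h at 37C in low oxygen, then lysed with saponin/Triton-X containing SYBR Green and read by fluorescence.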
Numbers without * were called inactive; [ ] = another dose, or the depositor's remark. The full list was thinned out, with hits kept by preference. Potency is the fitted concentration of half-maximal effect.

What do the screens show for `COc1ccc(CN(C(=O)c2ccco2)c2ccc(CC(=O)NC(C)C)cc2)cc1`?
Pf Dd2 inh: inactive

Results for O=C(NCc1cccs1)c1nc(-c2cccc(C(F)(F)F)c2)c2cnccn12 ?
Pf Dd2 inh: 1.8µM*

How did CC(=O)Nc1ccc(-c2c(-c3cccc(C)c3)nn(-c3ccc(F)cc3)c2OC(C)=O)cc1 do in these assays?
Pf Dd2 inh: -17%

How did COc1ccc(-c2noc(CSc3nnc(C)n3-c3ccc(C)cc3)n2)cc1OC do in these assays?
Pf Dd2 inh: -10%

Results for COCc1nc(CCNC(=O)c2ccc(OC)nc2)no1 ?
Pf Dd2 inh: 5%

Results for CCOC(=O)c1cnc2c(ccc3ccccc32)c1Nc1ccc(OCC)cc1 ?
Pf Dd2 inh: 18%

How did O=C(c1cccc2[nH]ccc12)N1CCC(n2cc(-c3nc(-c4ccccc4)no3)nn2)CC1 do in these assays?
Pf Dd2 inh: -24%

How did COc1ccccc1CC(=O)Nc1ccc2c(N3CCCCC3)ncnc2c1 do in these assays?
Pf Dd2 inh: 14µM*

What do the screens show for `COc1ccc(-c2c(C)c3ccc(O)c(CN4CCOCC4)c3oc2=O)cc1OC`?
Pf Dd2 inh: -17%

How did CC(C)c1ccc(C2=CC(c3cccc(Cl)c3)n3c(nc4ccccc43)N2)cc1 (stereo unspecified) do in these assays?
Pf Dd2 inh: 11µM*

How did CN1CCCN(C(=O)C2CCCN(Cc3ccncc3)CCC(=O)NCC2)CC1 (stereo unspecified) do in these assays?
Pf Dd2 inh: 4%

What do the screens show for `CC(=O)N1CCN(c2cncc(C(=O)N3CCOCC3)n2)CC(O)C1` (stereo unspecified)?
Pf Dd2 inh: -4%

Results for CCCCc1nn(CC(=O)NCc2nc3c(s2)CCCC3)c(=O)n1CC ?
Pf Dd2 inh: 5%

What do the screens show for `O=C1CCN(S(=O)(=O)c2ccccc2)CCCC(C(=O)N2CCOCC2)CCN1` (stereo unspecified)?
Pf Dd2 inh: -8%

How did CCOc1ccccc1CN1CCn2c(nnc2[C@@H]2C[C@@H](O)CN2C)C1 do in these assays?
Pf Dd2 inh: -9%

How did Cc1cccc(C)c1-c1nc(C(=O)NC(C)C)n2ccccc12 do in these assays?
Pf Dd2 inh: 13µM*

How did CN(C)C(=O)CN1CCCC(N2CCN(c3cccc(C(F)(F)F)c3)CC2)C1 (stereo unspecified) do in these assays?
Pf Dd2 inh: -9%

Results for NC(=O)Cc1c[nH]c2ncc(-c3ccc4c(c3)OCO4)cc12 ?
Pf Dd2 inh: 18%[44.1 µM]

What do the screens show for `CN1Cc2cccn2CC1CNC(=O)c1cnn(C)c1` (stereo unspecified)?
Pf Dd2 inh: -10%

What do the screens show for `O=C(NCc1ccsc1)C1CN(c2cccc(Cl)c2)C(=O)N1` (stereo unspecified)?
Pf Dd2 inh: 2%[44.1 µM]

How did CN(C)C(=O)N1CCC2(CC1)CN(C(=O)c1cccc3[nH]ccc13)Cc1ccccc1O2 do in these assays?
Pf Dd2 inh: -28%

Results for CCCSc1oc(-c2cccs2)nc1S(=O)(=O)c1ccc(C)cc1 ?
Pf Dd2 inh: -21%

What do the screens show for `CN(C)CC1(O)CCC2(CCN(C(=O)CCCc3ccccc3)CC2)CC1`?
Pf Dd2 inh: inactive

Results for O=C(NCC1CC1)c1cccc(OC2CN(C3CCOCC3)C2)c1 ?
Pf Dd2 inh: inactive

Results for CCC(=O)N1CCCCCC1c1nnc(-c2ccccc2)o1 (stereo unspecified) ?
Pf Dd2 inh: -13%

What do the screens show for `CN(C(=O)Cn1c2c(c(=O)n1Cc1ccccc1)CCN(Cc1ccccc1)C2)c1ccccc1`?
Pf Dd2 inh: inactive

What do the screens show for `COc1ccc(CN2CC3(CCN(S(=O)(=O)c4c(C)noc4C)CC3)C2=O)cc1`?
Pf Dd2 inh: inactive

How did O=C(NC1CCCC1)c1ccc2c(c1)N(Cc1c(F)cccc1Cl)C(=O)c1ccccc1S2 do in these assays?
Pf Dd2 inh: -19%

What do the screens show for `CCc1cccc2c(C(CC(=O)N3CCCC3)c3cccc([N+](=O)[O-])c3)c[nH]c12` (stereo unspecified)?
Pf Dd2 inh: 7.9µM*

Results for Cc1ccc2nc3n(c2c1)[C@@H](CNCc1cccnc1)COC3 ?
Pf Dd2 inh: 37%[44.1 µM]

What do the screens show for `COc1cc(OC(F)(F)F)ccc1C(=O)N1CCC(c2nnc3n2C(C(=O)O)CC3)CC1` (stereo unspecified)?
Pf Dd2 inh: 7%

What do the screens show for `CCCCCSc1nnc2c(n1)[nH]c1c(C)cccc12`?
Pf Dd2 inh: 4µM*

Results for Cc1c(Cl)cc(C(=O)N(C)CCC2CCOCC2)cc1Cl ?
Pf Dd2 inh: -14%

What do the screens show for `COc1ccc(CNc2ncnc3c2CN(c2ccc(OC)cc2)C(=O)CN3C)cc1`?
Pf Dd2 inh: -2%

What do the screens show for `CCCN(CCC)CC(O)Cn1cc(/C=C/C(=O)c2ccc(C)cc2)c2ccccc21` (stereo unspecified)?
Pf Dd2 inh: 1.1µM*

Results for Cc1cc(N2CCN(C(=O)CCCS(N)(=O)=O)CC2)cc(C)n1 ?
Pf Dd2 inh: -5%

What do the screens show for `CCc1cc(=O)n(CC(=O)N2CCN(c3ccc(OC)cc3)CC2)c(N2CCOCC2)n1`?
Pf Dd2 inh: inactive

How did Cc1nc(CCNc2nc(-c3ccccn3)nc3c2c(C)nn3C)no1 do in these assays?
Pf Dd2 inh: inactive

Results for FC(F)(F)CN1C2CCC1CN(c1nncc3ccccc13)C2 ?
Pf Dd2 inh: -21%

How did CC(C)(C)c1cc(CC2(NCc3ccccc3O)COC2)no1 do in these assays?
Pf Dd2 inh: inactive

Results for O=C(c1cc[nH]c(=O)c1)N1C[C@@H](COCC2CC2)[C@H](c2ccccn2)C1 ?
Pf Dd2 inh: 9%

What do the screens show for `CC(C)(C)CC(=O)Nc1ccc([C@@H](O)[C@H]2COCC(=O)N2Cc2ccc(F)cc2)cc1`?
Pf Dd2 inh: inactive

What do the screens show for `COc1cccc(CNCCSc2nnnn2C)c1OCc1ccc(Cl)cc1Cl`?
Pf Dd2 inh: inactive

How did O=C(Nc1ccc2ncnc(N3CCCCC3)c2c1)c1ccccc1 do in these assays?
Pf Dd2 inh: inactive

How did COc1ccc2c(=O)n(CC(=O)N(C)Cc3cc(C)no3)ccc2c1OC do in these assays?
Pf Dd2 inh: 5%

What do the screens show for `O=C(NCCCn1ccnc1)c1ccc(C2CCCNC2)cc1` (stereo unspecified)?
Pf Dd2 inh: 12%

How did Cc1ccc(C(=O)N2CCN(C(=O)c3nnn4c3COC(c3ccc(Cl)cc3)C4)CC2)c(C)c1 (stereo unspecified) do in these assays?
Pf Dd2 inh: -2%

How did COc1ccc(C(=O)N2CCCCCCN(C)C(=O)[C@@H]3CCC[C@@H]32)c(OC)n1 do in these assays?
Pf Dd2 inh: -2%

What do the screens show for `COCC(=O)N1CCc2nc(C)nc(NCc3cc(C)nn3C)c2CC1`?
Pf Dd2 inh: -13%

What do the screens show for `COc1ccc(CN(C(=O)Nc2cccc(OC)c2)C2CCN(C(C)=O)CC2)cc1`?
Pf Dd2 inh: -5%

What do the screens show for `c1ccc(CN2CCC[C@H]2c2nc(-c3ccnc(N4CCOCC4)c3)no2)nc1`?
Pf Dd2 inh: 7.1µM*

Results for Cc1[nH]cnc1CN1CCCC(C(=O)Nc2ccc(-c3cccc(F)c3)cc2)C1 (stereo unspecified) ?
Pf Dd2 inh: 10µM*

Results for COc1ccc(Cl)cc1-c1ccc2c(c1)C(=O)N1CCN(C(=O)C3CCCCC3)C[C@@H]1C(=O)N2 ?
Pf Dd2 inh: inactive

What do the screens show for `CC1(C)CN(Cc2cn(Cc3ccccc3)nc2-c2cc3ccccc3o2)CCO1`?
Pf Dd2 inh: 8.9µM*

What do the screens show for `O=C1NCN(Cc2ccc(Cl)cc2)C12CCN(Cc1ccncc1)CC2`?
Pf Dd2 inh: inactive
